The source of these data is PubChem BioAssay AID624459 (National Center for Advancing Translational Sciences (NCATS), 2012).

The assay can be described thus: HTS Assay for Allosteric Antagonists of the Human D2 Dopamine Receptor: Hit Validation in Parental Cell Line. As to conditions: HEK293 T-REx parental cells, calcium flux, dopamine EC80; series mostly up to 41.8 µM. In general terms: Calcium assays in cells follow changes in intracellular calcium, usually with a dye or a luminescent sensor.

Activity calls are given as the source filed them. No rule for the calls is given here.

Take `NCCc1ccc(O)c(O)c1`: the result was inactive.
